Screening results deposited in PubChem by National Center for Advancing Translational Sciences (NCATS).
PNC inhibitor: perinucleolar compartment assembly inhibition. PC3M PTB-GFP, PNC prevalence imaging, 16 h; stronger effect = lower value. activity change (PNC), negative = inhibition, % at 10 µM. actives 3.1% (n = 140,000);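 active = readout at or below -70, meaning at least 70% loss of cells showing the perinucleolar compartment, a nuclear body marking cancer cells; inconclusive = readout between -30 and a set limit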;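 note: plate controls were DMSO wells for no effect and camptothecin positive control wells for full effect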
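Read-out is percentage of cells bearing a perinucleolar compartment, from automated 20x imaging of fixed, Hoechst-stained PC3M PTB-GFP cells. Cells were seeded 4 h, then exposed 16 h to compound (23 nl of library stock) in duplicate plates.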
ALDH1A1 inh: blocks purified human ALDH1A1 activity | P00352 | actives 7.3% (n = 220,000) | Potency, µM (doses to about 75.3 µM), inactives show at the top dose activity, negative = inhibition, most hits filed as inhibitors | Purified ALDH1A1, NADH fluorescence, propionaldehyde substrate | AID 1030; active = well fitted inhibition curve with a large enough effect, not every such curve was filed as active; inconclusive = small, poorly fitted or top-dose-only effect, or another doubt; inactive = no such curve, though single readings can be large or run the other way;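 note: potency is the fitted concentration of half-maximal effect; plate controls were no enzyme wells and a reference inhibitor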
IMPase Li inh: membrane-permeable IMPase blocker, potentiated with lithium | actives 0.35% (n = 210,000) | CHO-M1 cells, IP1 TR-FRET (IP-One), carbachol + lithium | AID 1457 | Potency, µM (series often up to 59.4 µM), inactives show at the top dose activity, negative = IMPase inhibition, most hits filed as inhibitors;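 note: IP1 builds up when IMPase is blocked and the TR-FRET signal falls; potency is the fitted concentration of half-maximal effect; plate controls were basal vehicle for no effect and high inhibitor control for full effect; nearly all actives have a fitted effect of over 50% in size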
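Readout is a homogeneous TR-FRET IP1 immunoassay (Ex 320, Em 665 and 620), where raised cytosolic IP1 lowers signal. Cells were CHO-M1 treated 30 min at 37C with test compounds plus a little lithium; AC50 values came from Hill-equation fitting.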
IMPase inh: membrane-permeable compound that blocks inositol monophosphatase; P97697; CHO-M1 cells, IP1 accumulation, HTRF TR-FRET ratio; inhibition (IP1 accumulation), % at 46.1 µM; 120,000 tested, under 10 active; active = well fitted curve in the direction sought with a large enough effect in the signal ratio, not every such curve was filed as active; inconclusive = small, poorly fitted or top-dose-only effect, or a change in a side signal; inactive = no such curve, though single readings can be large or run the other way; the % refers to the signal ratio;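 note: cells stimulated with carbachol in lithium chloride buffer; plate controls were DMSO basal wells for no effect and reference inhibitor wells for full effect; higher means more IMPase inhibition seen as more IP1 and lower FRET ratio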
Target sequence (P97697 whole entry, looked up): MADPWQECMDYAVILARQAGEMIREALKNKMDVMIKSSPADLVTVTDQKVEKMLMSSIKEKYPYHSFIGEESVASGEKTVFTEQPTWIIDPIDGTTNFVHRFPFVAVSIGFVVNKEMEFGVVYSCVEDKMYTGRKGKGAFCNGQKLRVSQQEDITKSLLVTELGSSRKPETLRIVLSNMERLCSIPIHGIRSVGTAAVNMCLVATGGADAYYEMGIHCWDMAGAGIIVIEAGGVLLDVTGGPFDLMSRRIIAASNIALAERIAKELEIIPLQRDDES
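Carbachol-driven Gq signalling in CHO-M1 cells (2000/well) generates IP1. Compounds that block IMPase raise IP1 and so reduce the FRET signal from Eu-anti-IP1 and d2-IP1 after a 10 min room-temperature lysis.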
12-hLO inh: blocks human 12-lipoxygenase activity | actives 0.12% (n = 150,000) | P18054 | Potency, µM (top dose mostly 57.1 µM), without a hit: at the highest dose activity change, negative = inhibition, usual class: inhibitors | AID 1452 | purified 12-hLO, xylenol orange hydroperoxide absorbance; note: potency is the fitted concentration of half-maximal effect; nearly all actives have a fitted effect of over 55% in size
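Hydroperoxide output read as Fe(III)-xylenol orange absorbance, 573-to-405 nm ratio, after 30 min reaction with 40 uM arachidonic acid. Enzyme: 150 nM purified human 12hLO, 15 min compound preincubation; 25 mM Hepes pH 7.0, room temperature.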
HPGD inh: inhibitors of human 15-hydroxyprostaglandin dehydrogenase (HPGD); P15428; purified HPGD, NADH fluorescence kinetic, PGE2 substrate; Potency, µM, for the others: at the highest dose activity change, negative = inhibition, actives largely listed as inhibitors; actives 4.3% (n = 150,000); active = well fitted inhibition curve with a large enough effect, not every such curve was filed as active; inconclusive = small, poorly fitted or top-dose-only effect, or another doubt; inactive = no such curve, though single readings can be large or run the other way; note: potency is the fitted concentration of half-maximal effect
Target sequence (P15428 whole entry, looked up): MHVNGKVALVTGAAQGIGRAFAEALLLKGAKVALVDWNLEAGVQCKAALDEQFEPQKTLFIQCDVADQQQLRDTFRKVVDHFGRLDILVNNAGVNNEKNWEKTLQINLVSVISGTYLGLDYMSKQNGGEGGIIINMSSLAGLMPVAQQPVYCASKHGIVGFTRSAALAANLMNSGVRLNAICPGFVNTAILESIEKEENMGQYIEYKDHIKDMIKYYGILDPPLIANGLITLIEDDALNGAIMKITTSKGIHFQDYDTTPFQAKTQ
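NADH formation kinetics: reaction with 30 uM PGE2 and 1 mM NAD+ (final), 20 nM enzyme, Tris-HCl pH 8 with Tween 20, after 15 min compound preincubation at room temperature. Fluorescence change, last versus first of five reads.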
The depositor's hits bear a star; u = inconclusive; x = no result shown; ! = not confirmed by another sample; [ ] = remark or other dose. Shown are actives, neighbours in structure and some others; about 11% of the full set was active somewhere. Unless noted, calls come from the whole dose curve; as a rule, active = well fitted curve in the direction sought with a large enough effect; inconclusive = small, poorly fitted or top-dose-only effect, or another doubt; inactive = no such curve, though single readings can be large; an effect the other way counts as inactive or inconclusive. Unless noted, % is set by controls: 0 for no effect and ±100 for the full control effect.

SMILES | PNC inhibitor | ALDH1A1 inh | IMPase Li inh | IMPase inh | 12-hLO inh | HPGD inh
Cc1nc2ccccc2c(=O)n1-c1cccc(O)c1 | -107* | -2% | 8%[38.3 µM] | -7 | -7% | 7%
C=CC(C)=O | x | 20µM* | 0% | x | -1% | -3%
CC[C@]12CCCN3CCC4(c5ccccc5NC4C(C(=O)O)C1)C32 (some centres not stated) | x | 10% | 22% | x | x | -7%
CCC1=C(C[C@H]2NCCc3cc(OC)c(OC)cc32)C[C@H]2c3ccccc3CCN2C1 | x | 16%[13.5 µM] | -2% | x | 11%[11.4 µM] | -1%
CSCC[C@H](NC(=O)[C@H](Cc1ccccc1)NC(=O)CNC(=O)CNC(=O)[C@@H](N)Cc1ccc(O)cc1)C(=O)O | x | -1% | 0% | x | x | x
CC(=NCCCN1CCOCC1)c1c(O)n(-c2ccccc2C)c(=O)[nH]c1=O | 29 | 14µM* | 3%[38.3 µM] | 2 | 3% | -8%
Cc1cccc(CS(=O)(=O)Cc2ccc(C(=O)N3CCC4(CC3)OCCO4)o2)c1 | 10 | 25µM* | 30%[38.3 µM] | 23 | -2% | -3%
O=c1cccc2n1CC1CC2CN(CCO)C1 (configuration not stated) | x | 2% | 6% | -4 | -5% | -8%
CN1C(=O)/C(=C/c2cccn2-c2ccc3ccccc3c2)C(=O)NC1=S | 5 | u | 22%[38.3 µM] | 17 | u | 14µM*
O=P(c1ccccc1)(c1ccccc1)N1CC2(CC2)CC(O)(c2ccccc2)C1 (configuration not stated) | x | -9% | 4% | x | -3% | -11%
Oc1ccc(Cl)cc1Cc1ccccc1 | x | -5% | 0% | x | -9% | 10µM*
O=C(Nc1ccccc1)c1cc([N+](=O)[O-])ccc1N1CCNCC1 | x | 4% | 4% | x | x | x
Cc1c(C=C2C(=O)N(C)C(=O)N(C)C2=O)c(=O)n(-c2ccccc2)n1C | -10 | 3% | 4% | x | -1% | 5%
CCCCCCCCCCCCCC(=O)O[C@H]1[C@@H](C)[C@@]2(O)[C@@H](C=C(CO)C[C@]3(O)C(=O)C(C)=C[C@@H]23)C2C(C)(C)[C@]21OC(C)=O (some centres not stated) | x | x | x | 0 | -5% | x
CCCc1[nH][nH]c(=O)c1C(c1ccc(Cl)cc1)C(C#N)C#N (configuration not stated) | 12 | u | 13% | 1 | -13% | 16µM*
COc1ccc(/C=C2\C(=O)NC(=O)N(Cc3ccccc3)C2=O)c(OC)c1OC | x | 10µM* | -2% | x | x | x
CN1C(=O)C(=Cc2c(OCc3cnc(Cl)s3)ccc3ccccc23)C(=O)N(C)C1=O | x | 2.2µM* | 25% | x | x | x
N#C/C(=C\c1ccc(O)c(O)c1)C(N)=S | x | 2.2µM* | 13% | u | 13µM* | 8.9µM*
O=c1c2ccccc2ncn1-c1ccc([N+](=O)[O-])c(C(F)(F)F)c1 | -14 | 9% | 7% | x | 3% | -4%
CN1Cc2c(ccc3c2OCO3)C2C(O)Cc3cc4c(cc3C21)OCO4 (configuration not stated) | x | 4% | 14% | 12 | 2% | 1%
O=C(CCl)NN=C(c1ccccc1)c1ccccc1 | x | 0.013µM* | -4% | x | x | x
CCC(C)n1c(O)c(C(c2ccccn2)c2c(O)n(C(C)CC)c(=S)[nH]c2=O)c(=O)[nH]c1=S (configuration not stated) | u | 7.1µM* | u | -3 | u | 32µM*
CO[C@@H]([CH2][Hg])CN1C(=O)c2ccccc2S1(=O)=O.Cn1c(=O)c2nc[nH]c2n(C)c1=O | x | 3.2µM* | -9% | x | 0%[11.4 µM] | 1.4µM*
C=CCCC#N | x | 3.2µM* | 7% | x | -1% | -10%
COC(=O)[C@@]1(Cc2ccccc2)[C@H]2c3cc(C(=O)N(C)C)[nH]c3C[C@H]2CN1C(=O)c1ccccc1 | x | 3% | -3% | x | -5% | -1%
SMILES | PNC inhibitor | ALDH1A1 inh | IMPase Li inh | IMPase inh | 12-hLO inh | HPGD inh
CC(C)(C)[C@]1(O)C[C@@H]2OC(=O)CC23C(=O)O[C@@H]2OC(=O)[C@H](O)C231 (some centres not stated) | x | 5% | 5% | x | -2%[0.00818 µM] | 0%
CCOP(=O)(OCC)C(NC(=O)c1ccccc1)=C(Cl)Cl | 35 | 0% | -1% | 12 | -1% | 2%
Cc1nc2cc(C(=O)N3CCC4(CC3)OCCO4)ccc2n1-c1cccc(F)c1 | -12 | 25µM* | -11%[38.3 µM] | 1 | 8% | 2.8µM*
O=C1NC(=S)N(Cc2ccco2)C(=O)/C1=C\c1cccs1 | x | 18µM* | -1% | x | x | x
CCN1C(=O)C(=C/C=C/c2ccco2)C(=O)N(CC)C1=S | -1 | 1.3µM* | -3% | -5 | -20% | 11µM*
O=[N+]([O-])c1ccccc1 | x | 32µM* | 3% | x | -1% | -10%
O=C(c1ccc(N2CCCCC2)c([N+](=O)[O-])c1)N1CCC2(CC1)OCCO2 | x | u | 1% | x | x | x
CC(=O)Nc1cc(C(=O)N2CCC3(CC2)OCCO3)ccc1Sc1ccc(F)cc1 | x | 3µM* | -5% | x | x | x
Cc1ccc(OCC(=O)N2CCN(Cc3ccc4c(c3)OCO4)CC2)cc1 | x | 25µM* | 12% | x | x | x
O=P(Nc1ccccc1)(Nc1ccccc1)Oc1ccc(Cl)cc1 | 14 | -3% | 28%[38.3 µM] | 5 | -1% | 5.6µM*
Cc1ccc(N2C(=O)NC(=O)/C(=C\c3ccc(N4CCOCC4)cc3)C2=O)cc1 | u | 11µM* | -1% | x | 0% | 35µM*
COc1cc(C(C#N)N2CCOCC2)ccc1O (configuration not stated) | -5 | 14µM* | x | 9 | -6% | x
CCCCC/C=C\C/C=C\C/C=C\C/C=C\CCCC(=O)O | x | 7.9µM*! | -11% | 1 | 0% | 16µM*!
C(=NCCN1CCOCC1)=NC1CCCCC1 | x | 7%[13.5 µM] | -11% | x | -5%[11.4 µM] | -4%
CC(C)n1c(=O)c(C=Nc2ccc(F)cc2)c(O)n(Cc2ccco2)c1=O | u | 11µM* | 6% | x | -3% | -30%
